A word on the viability: it is a read-out of living cells in per cent, often relative to untreated cells.

Calls of active or inactive are those of the source.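 How the source made its calls: active means Her2 level under about 52% in both replicate screens, with viability over 70% of control (limit read from the data); inconclusive means Her2 under the limit in one screen only, or viability under 70%; inactive means Her2 level above the set limit.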

System in the first test: not listed separately
Description: Her2 expression decrease, cell viability multiplex – SKBR3 breast tumor cells, AlphaScreen, ATP viability, primary screen (AID 461).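 On viability: percent of carrier control wells set as 100% viability.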 Particulars: SKBR3 Her2 protein level, 18-24 h, measured here: SKBR3 viability, ATP luminescence, at 10 µM. A general note: Alpha assays give light when donor and acceptor beads are brought close together.
On to `Cc1sc2ncnc(OCC(=O)N3CCN(S(=O)(=O)c4ccc(Cl)cc4)CC3)c2c1C`, for which the viability worked out at 92.5%.

For `CCOC(=O)CNS(=O)(=O)c1c(C)noc1C`, the viability was 110%.

As to `COC(=O)c1onc(C(=O)c2ccccc2)c1C(=O)OC`, the viability was 104%.

For `O=C(O)c1cccc(CN2C(=O)SC(Nc3ccccc3)C2=O)c1` (stereo not given), the viability is 110%.

As for `COC(=O)C1C(=O)c2c([nH]c(C(=O)OCCOC(C)C)c2C)CC1C` (stereo not given), the viability came out at 100%.

Consider `CCOC(=O)c1c(NC(=O)CSc2nnc(-c3ccc(OC)cc3)o2)sc2c1CCC2`, for which the viability is 88%.

As to `O=C(c1cccnc1NCc1ccccc1)N1CCOCC1`, the viability came to 77.5%.

As for `O=C1CC(N2CCN(c3cccc(C(F)(F)F)c3)CC2)C(=O)N1c1ccccc1` (stereo not given), the viability came to 93.5%.

`Cc1ccc(N=C2NC(=O)CS2)c(C)c1`: the viability is 71%.

Take `O=C(NCc1cccs1)C1CCCN(c2ncccn2)C1` (stereo not given): the viability stood at 104%.

On to `Cc1cc2ncn(N)c2cc1C`, for which the viability is 99.5%.

With `COc1ccccc1N1CCN(C(=O)CSc2nc(-c3ccccc3)cc(=O)[nH]2)CC1`, the viability came to 87.5%.

For `Cc1nn(-c2ccccc2)c(Cl)c1C(=O)NCC(=O)O`, the viability stood at 100%.

As for `COc1nc(N2CCOCC2)nc(-n2cccc2)n1`, the viability is 94.5%.

In the case of `CCSc1nnc(NC(=O)C(CC)(C(F)(F)F)C(F)(F)F)s1`, the viability was found to be 79.5%.

For `COC(=O)C1CCN(C(=O)NC(C)(C)C)CC1`, the viability came to 110%.

`Cc1nn(-c2ccc(Cl)cc2)c2sc(C(=O)N3CCN(c4ccccn4)CC3)cc12`: the viability amounted to 103%.

Take `COc1ccc(Oc2c(C)oc3cc(OC(=O)N4CCOCC4)ccc3c2=O)cc1`: the viability amounted to 91%.

For the compound `C[C@@H]1C[C@H](O)c2cc(Cl)ccc2N1`, the viability stood at 104%.

As for `O=C(NCCCNC1CCCCC1)c1ccc(/C=N/O)nc1`, the viability is 84%.

For `CC(=O)Nc1ccc(S(=O)(=O)N2CCC(c3nc4ccccc4[nH]3)CC2)cc1`, the viability stood at 93%.

For `CCOc1ccc(S(=O)(=O)Nc2ccccc2C(=O)Nc2ccccc2N2CCOCC2)cc1`, the viability was determined as 104%.

As to `O=C(c1ccc(COc2c(F)c(F)c(F)c(F)c2F)o1)N1CCOCC1`, the viability worked out at 111%.

Regarding `CC(C)[C@H](NC(=O)NC1CCCC1)C(=O)O`, the viability was found to be 103%.

In the case of `CCOC(=O)C(C)(C)Sc1nc2c(cnn2-c2ccc(C)cc2)c(=O)[nH]1`, the viability stood at 99%.

For the compound `COc1ccccc1NC(=O)c1ccc(COc2ccccc2OC)o1`, the viability is 95.5%.

In the case of `O=C(NCc1ccccn1)Nc1ccc2c(c1)OCO2`, the viability came to 100%.

As to `CCSc1nnc(NC(=O)CSc2ncccn2)s1`, the viability is 97.5%.

As for `O=C(OCc1nnc(-c2ccc(Cl)cc2)o1)c1ccc(=O)n(Cc2ccccc2)n1`, the viability amounted to 84.5%.

As for `COc1ccc(C(=O)NCCn2ccc3ccccc32)c(OC)c1`, the viability came to 95%.

Turning to `O=C(NCc1cccs1)C1CCN(S(=O)(=O)c2cccs2)CC1`, the viability worked out at 103%.

Regarding `CCC(C)n1[nH]c(=O)c2c(C)cc(C)nc21` (stereo not given), the viability was 97.5%.

As for `CC1(C)OC(=O)C(=CNC(CCC(N)=O)C(=O)O)C(=O)O1` (stereo not given), the viability worked out at 100%.

Turning to `O=c1c(CN2CCN(Cc3ccccc3)CC2)coc2ccc(Cl)cc12`, the viability stood at 90%.

For the compound `Cn1c(=O)[nH]c2cc3ccccc3cc21`, the viability turned out to be 118%.

`COc1ccc(-c2[nH]nc3c2C(c2ccccc2OC(=O)N2CCOCC2)C(C#N)=C(N)O3)cc1` (stereo not given): the viability was 120%.

In the case of `COC(=O)C1=C(N)Oc2cc(C)[nH]c(=O)c2C1c1ccncc1` (stereo not given), the viability is 132%.

`CCn1c2ccccc2c2cc(NC(=O)CSc3nnc(C4CC4)n3Cc3ccco3)ccc21`: the viability came to 104%.

With `O=C(CSc1nc2ncccc2[nH]1)Nc1ccc2c(c1)OCCO2`, the viability was 108%.

Turning to `CCSc1nnc(NC(=O)c2nn(C(C)C)c(=O)c3ccccc23)s1`, the viability came to 99%.

In the next test the target is Receptor tyrosine-protein kinase erbB-2 (Homo sapiens) (UniProt P04626). The test is described as above. The conditions noted are these: 18-24 h, at 10 µM, stronger effect = lower value.
Sequence of Receptor tyrosine-protein kinase erbB-2 (Homo sapiens) (P04626 whole entry, looked up): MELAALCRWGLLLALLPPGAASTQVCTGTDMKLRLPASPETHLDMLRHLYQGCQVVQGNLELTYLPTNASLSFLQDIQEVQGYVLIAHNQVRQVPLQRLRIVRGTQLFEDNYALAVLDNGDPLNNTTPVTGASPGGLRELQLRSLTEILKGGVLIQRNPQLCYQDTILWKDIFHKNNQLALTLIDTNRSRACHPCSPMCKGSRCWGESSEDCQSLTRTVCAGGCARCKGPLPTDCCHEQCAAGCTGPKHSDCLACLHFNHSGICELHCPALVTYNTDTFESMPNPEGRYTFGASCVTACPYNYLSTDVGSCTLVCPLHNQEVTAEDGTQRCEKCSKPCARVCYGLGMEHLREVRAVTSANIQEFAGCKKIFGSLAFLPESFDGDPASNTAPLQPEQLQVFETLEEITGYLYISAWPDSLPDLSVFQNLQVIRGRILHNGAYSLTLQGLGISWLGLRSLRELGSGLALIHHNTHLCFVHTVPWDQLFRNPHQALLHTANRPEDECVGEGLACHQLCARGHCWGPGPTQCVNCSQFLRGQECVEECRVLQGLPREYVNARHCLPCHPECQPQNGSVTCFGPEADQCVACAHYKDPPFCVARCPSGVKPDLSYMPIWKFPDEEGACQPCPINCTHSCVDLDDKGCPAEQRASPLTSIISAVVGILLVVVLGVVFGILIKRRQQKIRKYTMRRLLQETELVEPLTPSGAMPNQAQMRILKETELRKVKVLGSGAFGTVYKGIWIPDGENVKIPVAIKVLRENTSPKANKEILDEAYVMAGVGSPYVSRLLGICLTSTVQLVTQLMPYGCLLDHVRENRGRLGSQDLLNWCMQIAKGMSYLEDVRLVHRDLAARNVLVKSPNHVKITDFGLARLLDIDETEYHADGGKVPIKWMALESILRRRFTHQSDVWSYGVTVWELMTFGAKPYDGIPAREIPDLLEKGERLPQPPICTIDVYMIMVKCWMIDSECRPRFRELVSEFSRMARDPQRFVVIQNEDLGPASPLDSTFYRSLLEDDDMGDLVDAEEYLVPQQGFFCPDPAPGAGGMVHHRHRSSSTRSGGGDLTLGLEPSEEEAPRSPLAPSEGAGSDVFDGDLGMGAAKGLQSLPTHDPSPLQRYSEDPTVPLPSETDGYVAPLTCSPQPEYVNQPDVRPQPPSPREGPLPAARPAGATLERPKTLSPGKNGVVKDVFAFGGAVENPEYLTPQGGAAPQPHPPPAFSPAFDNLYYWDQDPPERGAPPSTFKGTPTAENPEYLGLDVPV
As for `Cc1sc2ncnc(OCC(=O)N3CCN(S(=O)(=O)c4ccc(Cl)cc4)CC3)c2c1C`, the Her2 level was 86% (inactive).

For the compound `CCOC(=O)CNS(=O)(=O)c1c(C)noc1C`, the Her2 level is 104% (inactive).

Regarding `COC(=O)c1onc(C(=O)c2ccccc2)c1C(=O)OC`, the Her2 level is 89.5% (inactive).

In the case of `O=C(O)c1cccc(CN2C(=O)SC(Nc3ccccc3)C2=O)c1` (stereo not given), the Her2 level is 89% (inactive).

With `COC(=O)C1C(=O)c2c([nH]c(C(=O)OCCOC(C)C)c2C)CC1C` (stereo not given), the Her2 level was 111% (inactive).

Regarding `CCOC(=O)c1c(NC(=O)CSc2nnc(-c3ccc(OC)cc3)o2)sc2c1CCC2`, the Her2 level is 100% (inactive).

As to `O=C(c1cccnc1NCc1ccccc1)N1CCOCC1`, the Her2 level was 126% (inactive).

As for `O=C1CC(N2CCN(c3cccc(C(F)(F)F)c3)CC2)C(=O)N1c1ccccc1` (stereo not given), the Her2 level was 112% (inactive).

For the compound `Cc1ccc(N=C2NC(=O)CS2)c(C)c1`, the Her2 level is 91% (inactive).

Consider `O=C(NCc1cccs1)C1CCCN(c2ncccn2)C1` (stereo not given), for which the Her2 level is 89.5% (inactive).

As for `Cc1cc2ncn(N)c2cc1C`, the Her2 level is 84% (inactive).

Regarding `COc1ccccc1N1CCN(C(=O)CSc2nc(-c3ccccc3)cc(=O)[nH]2)CC1`, the Her2 level was 124% (inactive).

In the case of `Cc1nn(-c2ccccc2)c(Cl)c1C(=O)NCC(=O)O`, the Her2 level is 96% (inactive).

`COc1nc(N2CCOCC2)nc(-n2cccc2)n1`: the Her2 level was 86.5% (inactive).

`CCSc1nnc(NC(=O)C(CC)(C(F)(F)F)C(F)(F)F)s1`: the Her2 level was 120% (inactive).

Turning to `COC(=O)C1CCN(C(=O)NC(C)(C)C)CC1`, the Her2 level was 83% (inactive).

Take `Cc1nn(-c2ccc(Cl)cc2)c2sc(C(=O)N3CCN(c4ccccn4)CC3)cc12`: the Her2 level is 80% (inactive).

For `COc1ccc(Oc2c(C)oc3cc(OC(=O)N4CCOCC4)ccc3c2=O)cc1`, the Her2 level was 99% (inactive).

With `C[C@@H]1C[C@H](O)c2cc(Cl)ccc2N1`, the Her2 level is 88.5% (inactive).

Consider `O=C(NCCCNC1CCCCC1)c1ccc(/C=N/O)nc1`, for which the Her2 level was 96% (inactive).

With `CC(=O)Nc1ccc(S(=O)(=O)N2CCC(c3nc4ccccc4[nH]3)CC2)cc1`, the Her2 level is 81.5% (inactive).

As for `CCOc1ccc(S(=O)(=O)Nc2ccccc2C(=O)Nc2ccccc2N2CCOCC2)cc1`, the Her2 level was 97.5% (inactive).

For the compound `O=C(c1ccc(COc2c(F)c(F)c(F)c(F)c2F)o1)N1CCOCC1`, the Her2 level was 98.5% (inactive).

For the compound `CC(C)[C@H](NC(=O)NC1CCCC1)C(=O)O`, the Her2 level was 97.5% (inactive).

Regarding `CCOC(=O)C(C)(C)Sc1nc2c(cnn2-c2ccc(C)cc2)c(=O)[nH]1`, the Her2 level is 100% (inactive).

Consider `COc1ccccc1NC(=O)c1ccc(COc2ccccc2OC)o1`, for which the Her2 level is 97% (inactive).

With `O=C(NCc1ccccn1)Nc1ccc2c(c1)OCO2`, the Her2 level was 102% (inactive).

On to `CCSc1nnc(NC(=O)CSc2ncccn2)s1`, for which the Her2 level is 102% (inactive).

Turning to `O=C(OCc1nnc(-c2ccc(Cl)cc2)o1)c1ccc(=O)n(Cc2ccccc2)n1`, the Her2 level is 84.5% (inactive).

As to `COc1ccc(C(=O)NCCn2ccc3ccccc32)c(OC)c1`, the Her2 level is 81% (inactive).

In the case of `O=C(NCc1cccs1)C1CCN(S(=O)(=O)c2cccs2)CC1`, the Her2 level was 89% (inactive).

On to `CCC(C)n1[nH]c(=O)c2c(C)cc(C)nc21` (stereo not given), for which the Her2 level is 91.5% (inactive).

In the case of `CC1(C)OC(=O)C(=CNC(CCC(N)=O)C(=O)O)C(=O)O1` (stereo not given), the Her2 level was 110% (inactive).

Regarding `O=c1c(CN2CCN(Cc3ccccc3)CC2)coc2ccc(Cl)cc12`, the Her2 level was 85.5% (inactive).

Regarding `Cn1c(=O)[nH]c2cc3ccccc3cc21`, the Her2 level is 94% (inactive).

Turning to `COc1ccc(-c2[nH]nc3c2C(c2ccccc2OC(=O)N2CCOCC2)C(C#N)=C(N)O3)cc1` (stereo not given), the Her2 level is 85.5% (inactive).

Turning to `COC(=O)C1=C(N)Oc2cc(C)[nH]c(=O)c2C1c1ccncc1` (stereo not given), the Her2 level is 106% (inactive).

`CCn1c2ccccc2c2cc(NC(=O)CSc3nnc(C4CC4)n3Cc3ccco3)ccc21`: the Her2 level is 88% (inactive).

Consider `O=C(CSc1nc2ncccc2[nH]1)Nc1ccc2c(c1)OCCO2`, for which the Her2 level is 118% (inactive).

As for `CCSc1nnc(NC(=O)c2nn(C(C)C)c(=O)c3ccccc23)s1`, the Her2 level was 77.5% (inactive).
